This note sets out measurements from PubChem BioAssay (NCATS).

Where “and” joins values, the source holds several entries; their conditions need not be identical. Equal values may be shown once. Calls of active or inactive are those of the source. Unless noted, the call rests on the fitted dose curve.

Assay [1] concerns the target Estrogen receptor (Homo sapiens) (UniProt P03372). The assay is described as follows: qHTS assay for small molecule antagonists of estrogen receptor alpha signaling (AID 588513; active means well fitted curve in the direction sought with a large enough effect in the signal ratio, with a control signal flat, not every such curve was filed as active; inconclusive means small, poorly fitted or top-dose-only effect, or effect the other way, or a change in a side signal; inactive means no such curve, though single readings can be large or run the other way; the % refers to the signal ratio; further: potency means the concentration at half of the fitted maximal effect). A digest of the protocol:
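Beta-lactamase reporter, antagonist mode, HEK 293 GripTite cells; 0.5nM E2 stimulus, 18 h, 37 C; CCF4 dye 2 h RT; fluorescence. IC50 and efficacy from Hill fits, normalized to E2 and DMSO.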
A general note: In qHTS, concentration-response curves come from the screen itself.

The target of assay [2] is Bile acid receptor (Homo sapiens) (UniProt Q96RI1). The assay can be described thus: qHTS assay for small molecule agonists of farnesoid X receptor signaling (AID 588527).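 Further: series mostly up to about 77 µM; 0% = vehicle basal and 100% = reference agonist.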 Particulars: HEK293T FXR-UAS-bla, beta-lactamase ratio, 16 h; activation: stronger effect = higher value. A digest of the protocol:
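FXR-UAS-bla HEK293T cells (10% dialyzed FBS) preincubated 5-7 h at 37 C, then compounds at up to 92 uM for 16 h at 37 C. CCF4 beta-lactamase read-out after 2 h RT. Normalized to chenodeoxycholic acid (100 uM) and DMSO; Hill fit gave EC50 and efficacy.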

The target in assay [3] is Vitamin D3 receptor (Homo sapiens) (UniProt P11473). The assay is described as follows: qHTS assay for small molecule agonists of vitamin D receptor signaling (AID 588543).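 Further: 0% = DMSO basal and 100% = reference agonist control.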 A digest of the protocol:
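β-lactamase reporter, VDR-UAS-bla HEK293T, agonist mode. Cells plated 5 h at 37 °C, compound titration 16 h at 37 °C, CCF4 dye 2 h RT, ratio 460/530 nm. Hill fit → EC50, efficacy vs 50 nM 1α,25-(OH)2D3.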

In assay [4] the target is Androgen receptor (Homo sapiens) (UniProt P10275). The assay can be described thus: qHTS assay for small molecule agonists of androgen receptor signaling (AID 588515; active means well fitted curve in the direction sought with a large enough effect in the signal ratio, with a control signal flat; inconclusive means small, poorly fitted or top-dose-only effect, or effect the other way, or a change in a side signal; inactive means no such curve, though single readings can be large or run the other way; the % refers to the signal ratio; further: on the % scale 0 is the no-effect control and ±100 the full control effect). Particulars: AR-UAS-bla HEK293, beta-lactamase ratio, agonist 16 h; stronger effect = higher value. A digest of the protocol: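 EC50 and efficacy came from Hill fits of titrations (up to 92 uM) normalized to 30 nM R1881 as 100% and DMSO as 0%. Compound exposure was 16 h at 37 C on AR-UAS-bla HEK293 cells, with a 405/460/530 nm CCF4 fluorescence read.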
Androgen receptor (Homo sapiens), sequence (P10275 whole entry, looked up): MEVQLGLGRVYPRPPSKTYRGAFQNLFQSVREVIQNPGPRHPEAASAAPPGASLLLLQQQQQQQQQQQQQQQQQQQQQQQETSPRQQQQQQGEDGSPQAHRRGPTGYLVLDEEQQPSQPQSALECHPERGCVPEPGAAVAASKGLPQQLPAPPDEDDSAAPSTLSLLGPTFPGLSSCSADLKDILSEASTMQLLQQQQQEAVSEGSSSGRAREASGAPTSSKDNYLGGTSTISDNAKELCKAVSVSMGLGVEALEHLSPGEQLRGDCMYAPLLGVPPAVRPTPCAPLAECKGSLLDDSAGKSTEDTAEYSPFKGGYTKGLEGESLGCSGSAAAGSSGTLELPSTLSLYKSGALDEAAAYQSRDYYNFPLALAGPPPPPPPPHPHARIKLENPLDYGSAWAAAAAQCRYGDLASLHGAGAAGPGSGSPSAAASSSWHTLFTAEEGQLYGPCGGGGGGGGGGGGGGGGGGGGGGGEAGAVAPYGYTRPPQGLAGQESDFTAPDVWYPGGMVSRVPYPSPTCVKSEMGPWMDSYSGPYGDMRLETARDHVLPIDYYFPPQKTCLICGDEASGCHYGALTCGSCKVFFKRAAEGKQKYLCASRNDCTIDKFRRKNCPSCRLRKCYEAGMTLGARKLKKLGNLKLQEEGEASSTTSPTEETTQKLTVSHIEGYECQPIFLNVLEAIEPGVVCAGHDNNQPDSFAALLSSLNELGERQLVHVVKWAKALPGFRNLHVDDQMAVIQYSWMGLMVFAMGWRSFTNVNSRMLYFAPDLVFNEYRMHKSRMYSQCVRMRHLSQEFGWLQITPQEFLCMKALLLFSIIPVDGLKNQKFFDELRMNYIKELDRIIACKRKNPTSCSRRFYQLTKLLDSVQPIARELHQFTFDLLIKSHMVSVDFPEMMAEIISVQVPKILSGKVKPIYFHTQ

A short description of assay [5]: qHTS assay for small molecule agonists of the antioxidant response element (ARE) signaling pathway (AID 651741; active means well fitted activation curve with a large enough effect in the signal ratio; inconclusive means small, poorly fitted or top-dose-only effect, or effect the other way, or a change in a side signal; the % refers to the signal ratio; further: potency means the concentration at half of the fitted maximal effect; on activation: % of control where 0% means no effect). A digest of the protocol:
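ARE-bla HepG2 cells (beta-lactamase reporter under ARE control) were plated at 2,000 cells/well, preincubated 5 h at 37 C/5% CO2, then treated with DMSO-dissolved compounds for 16 h at 37 C; LiveBLAzer B/G FRET substrate added, fluorescence read after 2 h at room temperature.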

In assay [6] the target is Androgen receptor (Homo sapiens) (UniProt P10275). The assay is described as follows: qHTS assay for small molecule antagonists of androgen receptor signaling (AID 588516; active means well fitted curve in the direction sought with a large enough effect in the signal ratio, with a control signal flat, not every such curve was filed as active; inconclusive means small, poorly fitted or top-dose-only effect, or effect the other way, or a change in a side signal; inactive means no such curve, though single readings can be large or run the other way; the % refers to the signal ratio; further: on the % scale 0 is the no-effect control and ±100 the full control effect). A digest of the protocol:
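HEK293 AR-UAS-bla cells, 10% dialyzed FBS medium; cpd titration + R1881 10 nM final, 16 h 37 C; CCF4 2 h RT; FRET ratio; IC50/efficacy via Hill fit.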

Assay [7] has as its target Vitamin D3 receptor (Homo sapiens) (UniProt P11473). The assay is described as follows: qHTS assay for small molecule antagonists of vitamin D receptor signaling (AID 588541).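 Further: receptor activated by calcitriol during compound treatment; series mostly up to about 77 µM; on the % scale 0 is the no-effect control and ±100 the full control effect.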 A digest of the protocol: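 VDR-UAS-bla HEK293T cells (2000/well, 2% charcoal-stripped FBS) were treated with titrated compounds plus 1-alpha,25-dihydroxyvitamin D3 (50 nM or 3 nM final) for 16 h at 37 C. CCF4 beta-lactamase fluorescence was read; Hill fits gave IC50.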

The nature of assay [8]: qHTS assay for small molecule agonists of retinoid X receptor alpha signaling (AID 588544). The following applies: HEK293T RXRa-UAS-bla, beta-lactamase reporter, 18 h; 530 nm emission.
Assay [9] can be described thus: qHTS assay for small molecule activators of the nuclear factor-kappa B (NF-kB) signaling pathway (AID 651749; active means well fitted activation curve with a large enough effect in the signal ratio; inconclusive means small, poorly fitted or top-dose-only effect, or a change in a side signal; the % refers to the signal ratio; further: series mostly up to about 77 µM; % of control where 0% means no effect). Particulars: NF-kB-bla ME-180 cells, beta-lactamase FRET ratio, 16 h; activation: stronger effect = higher value. A digest of the protocol:
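ME-180 cells stably carrying a beta-lactamase reporter under an NF-kB response element were exposed to compound or DMSO vehicle for 16 hr at 37C, 5% CO2. Pathway activation was read by FRET, since reporter expression disrupts FRET.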

The nature of assay [10]: qHTS assay for small molecule activators of the human pregnane X receptor (PXR) signaling pathway (AID 720659; call rule not given here; further: 0% is about no effect).
Assay [11] concerns the target Peroxisome proliferator-activated receptor gamma (Homo sapiens) (UniProt P37231). The assay can be described thus: qHTS assay for small molecule antagonists of peroxisome proliferator-activated receptor gamma signaling (AID 588537; active means well fitted inhibition curve with a large enough effect in the signal ratio, with a control signal flat, not every such curve was filed as active; inconclusive means small, poorly fitted or top-dose-only effect, or effect the other way, or a change in a side signal; the % refers to the signal ratio;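 further: reporter cells co-stimulated with 50 nM rosiglitazone agonist during compound treatment; % of control where 0% means no effect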). A digest of the protocol:
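PPAR-gamma-UAS-bla HEK293 cells (3000/well, 1% charcoal/dextran-stripped FBS) were preincubated 6-6.5 h at 37 C, given titrated compounds, then stimulated with 50 nM rosiglitazone for 16 h. Beta-lactamase activity was read with CCF4 dye; IC50 came from Hill fits.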

Assay [12] has as its target Cytochrome P450 3A4 (Homo sapiens) (UniProt P08684). The assay is described as follows: qHTS Assay for Inhibitors and Substrates of Cytochrome P450 3A4 (AID 884; active means well fitted curve in the direction sought with a large enough effect; inconclusive means small, poorly fitted or top-dose-only effect, or another doubt; inactive means no such curve, though single readings can be large; an effect the other way counts as inactive or inconclusive; further: potency means the concentration at half of the fitted maximal effect; nearly all actives have a fitted effect of over 50% in size). A digest of the protocol: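 20 nM human CYP3A4 with 25 uM Luciferin-PPXE (at KM) in 200 mM KPO4, preincubated 10 min with compound; NADPH regeneration started a 60 min RT reaction. Luciferin detected by luminescence, normalized to 57 uM ketoconazole as full inhibition.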

Assay [13] has the same target. The assay can be described thus: qHTS Assay for Activators of Cytochrome P450 3A4 (AID 885; active means well fitted curve in the direction sought with a large enough effect; inconclusive means small, poorly fitted or top-dose-only effect, or another doubt; inactive means no such curve, though single readings can be large; an effect the other way counts as inactive or inconclusive; further: nearly all actives have a fitted effect of over 65% in size). A digest of the protocol: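 Human CYP3A4 (20 nM) with Luciferin-PPXE at 25 uM (its KM) in 200 mM KPO4; 10 min compound preincubation, then NADPH regeneration and 60 min reaction at RT. Luciferin read by luminescence; normalized to 57 uM ketoconazole full inhibition.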
Assay [14] can be described thus: Cell Viability - LYMP2-001 (AID 921; active means well fitted curve in the direction sought with a large enough effect; inconclusive means small, poorly fitted or top-dose-only effect, or another doubt; inactive means no such curve, though single readings can be large; an effect the other way counts as inactive or inconclusive; further: potency means the concentration at half of the fitted maximal effect; nearly all actives have a fitted effect of over 70% in size). A digest of the protocol:
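CellTiter-Glo luminescence (intracellular ATP) after 24 hr compound exposure at 37 C, 2500 lymphoblastoid cells/well in complete medium. AC50 fitted with standard Hill equation; tetraoctylammonium bromide positive control.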

Assay [15] in a line: MultiTox-Fluor Cytotoxicity Assay - LYMP1-002 - Dead Cells (AID 960; active means well fitted curve in the direction sought with a large enough effect; inconclusive means small, poorly fitted or top-dose-only effect, or another doubt; inactive means no such curve, though single readings can be large; an effect the other way counts as inactive or inconclusive; further: potency means the concentration at half of the fitted maximal effect; nearly all actives have a fitted effect of over 60% in size). A digest of the protocol: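 Human lymphoblastoid cells (LYMP1-002), 2500/well in complete medium, were exposed to compounds for 16 hr at 37 C. Dead-cell protease activity was read as bis-AAF-R110 fluorescence (Ex/Em 485/520), normalized to DMSO and 15 uM tetraoctylammonium bromide; AC50 from Hill fits.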

A short description of assay [16]: MultiTox-Fluor Cytotoxicity Assay - LYMP1-003 - Dead Cells (AID 961; active means well fitted curve in the direction sought with a large enough effect; inconclusive means small, poorly fitted or top-dose-only effect, or another doubt; inactive means no such curve, though single readings can be large; an effect the other way counts as inactive or inconclusive; further: potency means the concentration at half of the fitted maximal effect; nearly all actives have a fitted effect of over 70% in size). A digest of the protocol:
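LYMP1-003 human lymphoblastoid cells (2500/well) exposed to compound 16 h at 37 C in complete medium; dead-cell protease read with bis-AAF-R110 fluorescence (Ex/Em 485/520) after 60 min at room temperature. Normalized to DMSO and 15 uM tetraoctylammonium bromide; AC50 from Hill fit.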

The nature of assay [17]: Cell Viability - LYMP2-003 (AID 965; active means well fitted curve in the direction sought with a large enough effect; inconclusive means small, poorly fitted or top-dose-only effect, or another doubt; inactive means no such curve, though single readings can be large; an effect the other way counts as inactive or inconclusive;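 further: potency means the concentration at half of the fitted maximal effect; cells exposed to compounds for 24 h before reading; nearly all actives have a fitted effect of over 50% in size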). A digest of the protocol: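 CellTiter-Glo luminescence (cellular ATP) after 24 h compound exposure at 37 C in complete medium; 2500 cells/well, 5 h settling beforehand. Concentration-response fitted to standard Hill equation for AC50. Tetraoctylammonium bromide served as positive control.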
Assay [18] in a line: Cell Viability - LYMP2-004 (AID 966; active means well fitted curve in the direction sought with a large enough effect; inconclusive means small, poorly fitted or top-dose-only effect, or another doubt; inactive means no such curve, though single readings can be large; an effect the other way counts as inactive or inconclusive; further: potency means the concentration at half of the fitted maximal effect; nearly all actives have a fitted effect of over 65% in size). A digest of the protocol: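 Human lymphoblastoid cells (2500/well) in complete medium were treated with compounds for 24 hr at 37 C, then intracellular ATP was measured by CellTiter-Glo luminescence. AC50 values came from Hill-equation fits of concentration-response data.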
The nature of assay [19]: qHTS assay to identify small molecules that stimulate interleukin-8 (IL-8) secretion (AID 651758; active means well fitted activation curve with a large enough effect in the signal ratio; inconclusive means small, poorly fitted or top-dose-only effect, or effect the other way, or a change in a side signal; the % refers to the signal ratio; further: potency means the concentration at half of the fitted maximal effect). A digest of the protocol:
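THP-1, 2000 cells/well; cpd 16 h, 37 C; add cryptate + XL665 anti-IL-8 Abs; RT 1-3 h; TR-FRET read.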

The target of assay [20] is Bile acid receptor (Homo sapiens) (UniProt Q96RI1). The assay can be described thus: qHTS assay for small molecule antagonists of farnesoid X receptor signaling (AID 588526). Further: on the % scale 0 is the no-effect control and ±100 the full control effect. A digest of the protocol:
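Concentration-response titrations were fitted to the Hill equation for half-maximal inhibition and maximal response, with data normalised to 50 uM chenodeoxycholic acid and DMSO control wells. Cells: FXR-UAS-bla HEK293T, dialyzed FBS.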

Estrogen receptor (Homo sapiens), sequence (P03372 whole entry, looked up): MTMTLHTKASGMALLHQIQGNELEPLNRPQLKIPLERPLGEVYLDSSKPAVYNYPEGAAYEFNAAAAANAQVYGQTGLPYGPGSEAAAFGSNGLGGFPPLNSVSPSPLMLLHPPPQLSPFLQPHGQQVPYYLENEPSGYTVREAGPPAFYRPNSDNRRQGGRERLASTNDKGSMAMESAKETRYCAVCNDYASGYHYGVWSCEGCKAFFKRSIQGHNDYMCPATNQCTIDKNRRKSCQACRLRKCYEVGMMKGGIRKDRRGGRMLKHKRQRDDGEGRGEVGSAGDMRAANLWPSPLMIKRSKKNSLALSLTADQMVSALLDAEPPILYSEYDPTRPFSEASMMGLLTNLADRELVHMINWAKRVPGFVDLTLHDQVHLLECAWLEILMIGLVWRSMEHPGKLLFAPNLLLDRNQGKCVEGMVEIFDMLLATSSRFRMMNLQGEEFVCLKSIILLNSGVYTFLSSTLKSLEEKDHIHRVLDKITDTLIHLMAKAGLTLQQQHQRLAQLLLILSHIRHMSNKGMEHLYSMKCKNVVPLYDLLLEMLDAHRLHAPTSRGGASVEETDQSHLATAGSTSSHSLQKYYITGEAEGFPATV
Bile acid receptor (Homo sapiens), sequence (Q96RI1 whole entry, looked up): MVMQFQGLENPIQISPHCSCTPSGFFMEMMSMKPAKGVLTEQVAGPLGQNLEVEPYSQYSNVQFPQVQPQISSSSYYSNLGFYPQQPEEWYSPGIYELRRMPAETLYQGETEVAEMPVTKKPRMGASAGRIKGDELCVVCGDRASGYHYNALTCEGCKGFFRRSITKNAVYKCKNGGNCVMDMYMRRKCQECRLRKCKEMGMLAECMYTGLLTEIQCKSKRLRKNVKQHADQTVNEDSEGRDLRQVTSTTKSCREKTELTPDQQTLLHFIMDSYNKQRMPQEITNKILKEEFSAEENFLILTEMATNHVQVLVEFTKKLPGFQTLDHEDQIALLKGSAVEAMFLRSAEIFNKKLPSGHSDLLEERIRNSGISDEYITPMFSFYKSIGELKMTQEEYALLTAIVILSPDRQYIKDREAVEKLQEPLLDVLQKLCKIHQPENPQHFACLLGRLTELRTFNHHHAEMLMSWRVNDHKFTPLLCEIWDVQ
Peroxisome proliferator-activated receptor gamma (Homo sapiens), sequence (P37231 whole entry, looked up): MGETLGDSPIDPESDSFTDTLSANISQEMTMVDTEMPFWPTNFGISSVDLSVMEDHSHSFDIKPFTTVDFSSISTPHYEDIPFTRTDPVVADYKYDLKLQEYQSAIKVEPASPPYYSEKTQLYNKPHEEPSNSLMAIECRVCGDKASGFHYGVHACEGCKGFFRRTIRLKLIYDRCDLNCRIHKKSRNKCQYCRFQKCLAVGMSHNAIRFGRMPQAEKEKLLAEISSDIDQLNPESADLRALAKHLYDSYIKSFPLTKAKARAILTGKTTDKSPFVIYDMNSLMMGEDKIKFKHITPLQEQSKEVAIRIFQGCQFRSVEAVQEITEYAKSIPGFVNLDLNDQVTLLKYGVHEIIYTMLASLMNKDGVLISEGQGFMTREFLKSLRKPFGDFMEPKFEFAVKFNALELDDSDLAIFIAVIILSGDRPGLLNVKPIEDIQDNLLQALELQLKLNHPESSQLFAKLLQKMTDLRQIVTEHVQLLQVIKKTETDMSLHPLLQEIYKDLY
Vitamin D3 receptor (Homo sapiens), sequence (P11473 whole entry, looked up): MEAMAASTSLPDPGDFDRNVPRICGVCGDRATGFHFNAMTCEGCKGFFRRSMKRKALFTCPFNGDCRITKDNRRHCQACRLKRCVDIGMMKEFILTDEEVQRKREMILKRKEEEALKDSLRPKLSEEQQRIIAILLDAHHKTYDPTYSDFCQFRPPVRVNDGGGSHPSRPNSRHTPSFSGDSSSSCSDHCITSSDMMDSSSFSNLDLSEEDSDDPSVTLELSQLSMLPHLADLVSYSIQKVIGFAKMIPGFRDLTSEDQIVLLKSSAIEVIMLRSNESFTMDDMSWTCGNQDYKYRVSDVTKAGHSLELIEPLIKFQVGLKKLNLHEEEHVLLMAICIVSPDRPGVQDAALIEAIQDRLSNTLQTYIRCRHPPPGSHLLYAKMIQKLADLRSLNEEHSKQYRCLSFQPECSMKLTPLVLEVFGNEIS
Cytochrome P450 3A4 (Homo sapiens), sequence (P08684 whole entry, looked up): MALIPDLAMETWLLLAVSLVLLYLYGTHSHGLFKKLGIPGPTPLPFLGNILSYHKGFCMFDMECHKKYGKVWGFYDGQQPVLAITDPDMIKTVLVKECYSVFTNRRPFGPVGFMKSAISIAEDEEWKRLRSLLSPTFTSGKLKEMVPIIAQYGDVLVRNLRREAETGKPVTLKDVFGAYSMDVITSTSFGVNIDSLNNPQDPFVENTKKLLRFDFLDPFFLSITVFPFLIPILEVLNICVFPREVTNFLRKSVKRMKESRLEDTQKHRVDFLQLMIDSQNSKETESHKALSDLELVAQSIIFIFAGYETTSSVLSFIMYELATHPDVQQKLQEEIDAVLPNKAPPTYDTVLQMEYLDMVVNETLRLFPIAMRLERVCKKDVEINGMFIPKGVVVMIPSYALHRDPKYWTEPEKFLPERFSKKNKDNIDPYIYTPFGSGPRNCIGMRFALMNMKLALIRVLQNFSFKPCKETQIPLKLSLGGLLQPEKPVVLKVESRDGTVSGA

As to `CC(=O)[C@H]1[C@H](C#N)C[C@H]2[C@@H]3CC=C4C[C@@H](O)CC[C@]4(C)[C@H]3CC[C@@]21C`, the Potency result in [1] is “inactive”. For the same compound, the activation in [2] was -2.16% (inactive) and -0.929% (inactive). The compound was called inactive in [3].

As to `O=P(OCC(Br)CBr)(OCC(Br)CBr)OCC(Br)CBr` (stereo unspecified), the Potency in assay [1] was 35.5 µM [inhibitor] (active); in assay [5], 15.4 µM (active). In addition, the activation in assay [4] was -12.7% (inactive); in [2], 0.554% (inactive).

With `CNC(=O)O/N=C(\SC)C(=O)N(C)C`, the Potency entry in [1], in [6] and in [7] was “inactive” each time. Further, the activation in assay [4] was -0.759% (inactive); in assay [9] it was -1.34% (inactive). The compound was classed as inactive in assay [3] and in assay [10]. Besides, in [8], the max response is -12.6%.

Regarding `COC(=O)c1sccc1S(=O)(=O)NC(=O)Nc1nc(C)nc(OC)n1`, the Potency entry in assay [1], in [11] and in assay [7] was “inactive” in each case. In addition, the compound was called inactive in assay [3] and in [10]. The max response in assay [8] was -0.622%. Besides, the activation in assay [9] was -1.57% (inactive).

Consider `O=Cc1cccc(Oc2ccccc2)c1`, for which the Potency entry in assay [1], in assay [11], in assay [7] and in [5] was “inactive” throughout. For the same compound, the compound was called inactive in [3] and in assay [10]. Besides, in assay [8], the max response was found to be 6.44%.

For the compound `Clc1ccccc1-c1nnc(-c2ccccc2Cl)nn1`, the Potency result in [1], in assay [11] and in [7] was “inactive” in each case. Moreover, the max response in [8] was -1.99%.

Regarding `c1cc(OCC2CO2)cc(OCC2CO2)c1` (stereo unspecified), the Potency in [12] was 15.8 µM (active); in [14], 31.6 µM (active); in assay [15] it was 25.1 µM (active); in [16] it was 39.8 µM (active); in [17], 25.1 µM (active); in [18] it was 20 µM (active). In addition, the results for the Potency in assay [1], in [5] and in [19] were 31.6 µM [inconclusive] (active), 29.8 µM (active) and 42.2 µM (active), respectively. The Potency result in [13], in assay [6] and in [11] was “inactive” each time. For the same compound, the activation in assay [4] is -20.7% (inactive); in assay [2], 0.408% (inactive).

For the compound `CC(C)(C)OOC(C)(C)c1ccc(C(C)(C)OOC(C)(C)C)cc1`, the activation in assay [4] is 4.74% (inactive); in [2] it was 3.45% (inactive); in [9], 0.854% (inactive). The Potency result in assay [6], in assay [20], in [11], in [7] and in assay [5] was “inactive” throughout. Also, the call in assay [3] was inactive. For the same compound, the max response in assay [8] is -9.77%.

As to `CC(C)(C)C(O)C(Oc1ccc(-c2ccccc2)cc1)n1cncn1` (stereo unspecified), the activation is -4.84% (inactive) in assay [4], 2.98% (inactive) in [2] and -1.06% (inactive) in [9]. Also, the Potency result in assay [20] and in assay [7] was “inactive” each time. Moreover, in assay [3], the result was inactive. Also, in [5], the Potency was 68.6 µM (active).

Turning to `[Ga]#[As]`, the activation in assay [4] is 2.63% (inactive). Besides, the Potency entry in assay [6], in assay [20], in [11] and in assay [7] was “inactive” throughout. Besides, the call in assay [10] was inactive.

Regarding `O=C(NC(=O)c1c(F)cccc1F)Nc1cc(Cl)c(OC(F)(F)C(F)F)c(Cl)c1`, in assay [4], the activation was 7.72% (inactive). The Potency result in assay [11] was “inactive”. Also, the max response in assay [8] came to 5.34%.

In the case of `CCOC(=O)C(Cl)Cc1cc(-n2nc(C)n(C(F)F)c2=O)c(F)cc1Cl` (stereo unspecified), the Potency result in assay [20] and in [7] was “inactive” in each case. Also, the activation in assay [2] is 1.1% (inactive); in assay [9], -0.796% (inactive). In addition, the compound was classed as inactive in assay [3] and in assay [10]. Also, the max response in assay [8] worked out at 14.3%. In [5], the Potency was 54.5 µM (active).
